# Reference: PubChem BioAssay (NCI)
# Values joined by “and” are separate entries in the source; they are usually repeats but may differ in a detail not shown here. Equal values may be shown once. The panel holds about 83,000 compounds, 20% with a hit somewhere; the sample as a whole holds those more often.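 Values shown are percent growth following 48 h exposure of cells in 96-well plates to a single concentration of compound; below 10 was considered active.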 Active and inactive are the calls of the source.
# System: HL-60(TB) leukemia
# Test: NCI-60 one-dose screen, 48 h (100 = growth as untreated, 0 = no growth, -100 = all killed)
# Details: 10 µM unless noted
row,Structure (SMILES),growth
1,O=C(Nc1cccc(-c2cccc(F)c2)c1)C1CCN(Cc2cccc3cccnc23)CC1,28% (inactive)
2,O=C(Nc1cccc(C2=NCCN2)c1)c1ccc(OCCCOc2ccc(C(=O)Nc3cccc(C4=NCCN4)c3)cc2)cc1,-27.3% (active)
3,COc1cc(NS(C)(=O)=O)ccc1Nc1c2ccccc2nc2c(C)cccc12,-29.5% (active) and -20.2% (active)
4,COC(=O)[C@]1(C)CCC[C@]2(C)[C@H]3C[C@H]4C(C(C)C)=C[C@]3(CC[C@H]21)[C@H]1[C@@H]4[C@@H](OCCC#N)CC[C@@H]1OCCC#N,2.28% (active)
5,Cn1c(=O)c2[nH]c(N/N=C/c3ccccc3Br)nc2n(C)c1=O,106% (inactive)
6,COc1ccc2nc3cc(Cl)ccc3c(NCCCNC(C)=O)c2c1,57.7% (inactive)
7,C/C(=N/NC(N)=S)c1ccc(C)cc1,92% (inactive)
8,Cc1ccc(/C=C2\CN(C(=O)OC(C)(C)C)C/C(=C\c3ccc(C)cc3)C2=O)cc1,41.9% (inactive)
9,O=C(Nc1ccc(Cl)cc1)Nc1ccc(Cl)c(Cl)c1,-23.6% (active)
10,CC[C@]12C=CCN3CC[C@@]4(c5cc(NC(=O)CCC(=O)OCc6cn(Cc7ccc(F)cc7)nn6)c(OC)cc5N(C)[C@H]4[C@@](O)(C(=O)OC)[C@@H]1OC(C)=O)[C@@H]32,96.8% (inactive)
11,Cc1cccc(Cl)c1NC(=O)c1ccc2nc(NC(=O)NCCN(C)C)sc2c1,115% (inactive)
12,Cc1cc(N(CCCNc2ccnc3cc(Cl)ccc23)Cc2cccs2)nc(Cl)n1,-3.12% (active)
13,Nc1[nH]n2cc(-c3ccccc3)nc2c1N=Nc1ccc(S(N)(=O)=O)cc1,27.9% (inactive)
14,COC1(OC)N=C(N)C2(C#N)C3(C(=O)Nc4ccccc43)C12C#N (stereo not given),72.5% (inactive)
15,O=c1c(/C=C/c2ccco2)nnc(SCCN2CCOCC2)n1/N=C/c1ccc([N+](=O)[O-])cc1,87.9% (inactive)
16,COc1ccc(-c2nc3sc(C)nn3c2-c2nc3cc(C)c(C)cc3[nH]2)cc1,112% (inactive)
17,COc1ccc(C2C3=C(COC3=O)N(CCO)c3cc4c(cc32)OCCO4)cc1 (stereo not given),82.1% (inactive)
18,O=C(Nc1cccc(Cl)c1)c1cc(Cl)ccc1O,-32.4% (active)
19,C[C@H](c1nc2ccc(N)cc2[nH]1)[C@H]1CC[C@H]2[C@@H]3CCC4=CC(=O)CC[C@]4(C)[C@H]3CC[C@]12C,-50.2% (active)
20,O=C1c2ccccc2C(=O)c2c(NCCNCCO)ccc(NCCNCCO)c21,64.9% (inactive) and 11.4% (inactive) and 2.46% (active)

row,Structure (SMILES),growth
1,CCCCNC(=O)Oc1ccc(/C(=C(/CC)Cc2ccccc2)c2ccc(OCCN3CCCCCC3)cc2)cc1,-12.8% (active)
2,ClCCn1cnc2c(SCc3ccccc3Cl)ncnc21,8.38% (active)
3,C=CC(=O)Nc1cccc(-c2nc(SC)nc(Nc3ccccc3OC)c2C#N)c1,14.1% (inactive)
4,ClC/C=C/CSc1ncnc2nc[nH]c12,97.9% (inactive) and 95.6% (inactive)
5,Cc1cc(NCc2cc(Nc3ccnc4cc(Cl)ccc34)ccc2F)nc(N2CCN(c3ccccc3)CC2)n1,-40.7% (active)
6,COc1cccc(-c2nn(-c3ccccc3)cc2-c2ccnc(NCCNS(=O)(=O)c3cccc(F)c3)c2)c1,5.83% (active)
7,CCCCNc1ccc(C#N)c(OCCN(CC)CC)c1,88.8% (inactive)
8,CCOC(=O)C#Cc1c(C(=O)OCC)nnn1[C@@H]1O[C@H](CO)[C@H]2OC3(CCCCC3)O[C@H]21,52.8% (inactive)
9,COc1cc(-c2cc(-c3cccs3)c(C#N)c(N3CCOCC3)n2)cc(OC)c1OC,58.9% (inactive)
10,Cc1ccc(S(=O)(=O)Nc2ccc(-c3cc(-c4cccc(F)c4)c(C#N)c(N)n3)cc2)cc1,-14.9% (active)
11,CCOc1ccccc1/C=N\N=C\c1ccccc1O,30.6% (inactive)
12,Cc1cc(Cl)nc(N(CCCNc2ccnc3cc(Cl)ccc23)Cc2cccs2)n1,-41.4% (active)
13,O=C(Nc1ccc(F)cc1F)c1cc(Br)ccc1O,-36.2% (active)
14,CCC(C(=O)[C@@H](C)[C@@H](O)[C@H](C)[C@@H]1O[C@@H]([C@@H](CC)C(=O)ONC(=O)c2ccccc2)CC[C@@H]1C)[C@H]1O[C@]2(C=CC(=O)[C@]3(CC[C@@](C)([C@H]4CC[C@](O)(CC)[C@H](C)O4)O3)O2)[C@H](C)C[C@@H]1C (stereo not given in full),-63.9% (active)
15,CN1CCN(c2nc(NCCCCNc3ccnc4cc(Cl)ccc34)c3ccccc3n2)CC1,28.6% (inactive)
16,O=S1(=O)CC(Br)C(Br)C1 (stereo not given),34.4% (inactive) and 81.8% (inactive)
17,Cc1ccc(S(=O)(=O)OCCN(CCOS(=O)(=O)c2ccc(C)cc2)c2c[nH]c(=O)[nH]c2=O)cc1,99.2% (inactive)
18,C=CC(=O)N1CCC[C@H](n2c(=O)n(-c3ccc(Oc4ccccc4)cc3)c3c(N)ncnc32)C1,92.4% (inactive)
19,CC(C)CCNC(=O)Cn1cccc(NC(=O)OCc2ccccc2)c1=O,103% (inactive)
20,OCCCC1CCN(C(Cc2ccccc2)c2ccccc2)CC1 (stereo not given),95.8% (inactive)
